From PubChem BioAssay AID1159580 (chemical genetic matrix, 2015)
Where “and” joins values, the source holds several entries; their conditions need not be identical. Identical values can stand only once. About 2,000 (36%) of roughly 5,500 compounds were called active. Roughly 18% stayed inconclusive and do not appear here. The list shows a part of the results. Unmarked numbers belong to inactive results. Rule as the data show it: active = normalized growth mostly below about 0.91 (no sharp cut-off); inconclusive = no clear call, values can overlap the other calls; inactive = mostly above about 0.92.

Assay: chemical genetic growth profiling, strain panel (AID 1159580);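 also: tested at 20 µM; growth read once vehicle control cultures reached saturation at 30 °C; 1 = growth at the plate median or of vehicle wells; lower values mean less growth of the strain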
Conditions: S. cerevisiae deletion strains, growth OD

## CC[C@@H](C(=O)C(C)[C@@H](O)[C@H](C)CCc1ccc(C)c(O)c1C(=O)O)C1OC(CC)(C2CC[C@](O)(CC)[C@H](C)O2)C[C@@H]1C (stereo partly drawn)
Locus YAL013W, strain DEP1, active compounds read low
  normalized growth: 1.05
Locus YAL021C, strain ccr4, active compounds read low
  normalized growth: 1.03
Locus YAL026C, strain drs2, active compounds read low
  normalized growth: 0.949
Locus YAL030W, strain snc1, active compounds read low
  normalized growth: 1.06
Locus YBL061C, strain skt5, active compounds read low
  normalized growth: 1.06
Locus YBR009C, strain hhf1, active compounds read low
  normalized growth: 1.01
Locus YBR021W, strain FUR4, active compounds read low
  normalized growth: 1.16 [resistant] (active)
Locus YBR023C, strain chs3, active compounds read low
  normalized growth: 1.06
Locus YBR171W, strain sec66, active compounds read low
  normalized growth: 1.12 [resistant] (active)
Locus YBR229C, strain ROT2, active compounds read low
  normalized growth: 1.04
Locus YBR231C, strain swc5, active compounds read low
  normalized growth: 1.07
Locus YBR279W, strain paf1, active compounds read low
  normalized growth: 1.06
Locus YCL011C, strain gbp2, active compounds read low
  normalized growth: 1.06
Locus YCL016C, strain dcc1, active compounds read low
  normalized growth: 1.05
Locus YCL029C, strain bik1, active compounds read low
  normalized growth: 1.02
Locus YCL061C, strain MRC1, active compounds read low
  normalized growth: 1.04
Locus YCL069W, strain vba3, active compounds read low
  normalized growth: 1.08 [resistant] (active)
Locus YCR088W, strain abp1, active compounds read low
  normalized growth: 1.07
Locus YDL005C, strain med2, active compounds read low
  normalized growth: 1.08
Locus YDL035C, strain GPR1, active compounds read low
  normalized growth: 0.978
Locus YDL040C, strain nat1, active compounds read low
  normalized growth: 1.06
Locus YDL074C, strain BRE1, active compounds read low
  normalized growth: 0.938
Locus YDL101C, strain DUN1, active compounds read low
  normalized growth: 1.03
Locus YDL134C, strain PPH21, active compounds read low
  normalized growth: 1.02
Locus YDL185W, strain tfp1, active compounds read low
  normalized growth: 0.993
Locus YDL192W, strain arf1, active compounds read low
  normalized growth: 1.01
Locus YDR001C, strain nth1, active compounds read low
  normalized growth: 1.07
Locus YDR069C, strain doa4, active compounds read low
  normalized growth: 1.02
Locus YDR101C, strain arx1, active compounds read low
  normalized growth: 1.04
Locus YDR137W, strain rgp1, active compounds read low
  normalized growth: 1.24 [resistant] (active)
Locus YDR150W, strain NUM1, active compounds read low
  normalized growth: 1.05
Locus YDR159W, strain sac3, active compounds read low
  normalized growth: 0.996
Locus YDR162C, strain NBP2, active compounds read low
  normalized growth: 1.01
Locus YDR195W, strain ref2
  normalized growth: 1.05
Locus YDR297W, strain sur2, active compounds read low
  normalized growth: 1.05
Locus YDR318W, strain mcm21, active compounds read low
  normalized growth: 1.01
Locus YDR334W, strain swr1, active compounds read low
  normalized growth: 1.08
Locus YDR335W, strain msn5, active compounds read low
  normalized growth: 1.08
Locus YDR388W, active compounds read low
  normalized growth: 1.02
Locus YDR392W, strain spt3, active compounds read low
  normalized growth: 0.732 (active)
Locus YDR502C, strain sam2, active compounds read low
  normalized growth: 1
Locus YEL003W, strain gim4, active compounds read low
  normalized growth: 1.04
Locus YEL037C, strain rad23, active compounds read low
  normalized growth: 1.07
Locus YEL061C, strain CIN8 (second series), active compounds read low
  normalized growth: 1.08
Locus YEL061C, strain CIN8, active compounds read low
  normalized growth: 1.02
Locus YER015W, strain faa2, active compounds read low
  normalized growth: 1.06
Locus YER016W, strain bim1, active compounds read low
  normalized growth: 1.05
Locus YER110C, active compounds read low
  normalized growth: 1.02
Locus YER111C, strain swi4, active compounds read low
  normalized growth: 1.07
Locus YER155C, strain BEM2 (second series), active compounds read low
  normalized growth: 1.04
Locus YER155C, strain BEM2, active compounds read low
  normalized growth: 1.13 [resistant] (active)
Locus YER167W, strain BCK2, active compounds read low
  normalized growth: 1.02
Locus YFR010W, strain ubp6, active compounds read low
  normalized growth: 1.06
Locus YGL078C, strain dbp3, active compounds read low
  normalized growth: 0.998
Locus YGL086W, strain mad1, active compounds read low
  normalized growth: 1.05
Locus YGL167C, strain pmr1, active compounds read low
  normalized growth: 1.07
Locus YGL173C, strain kem1, active compounds read low
  normalized growth: 1.04
Locus YGL227W, strain vid30, active compounds read low
  normalized growth: 1.09 [resistant] (active)
Locus YGL240W, strain doc1, active compounds read low
  normalized growth: 1.03
Locus YGL248W, strain PDE1, active compounds read low
  normalized growth: 1.02
Locus YGL253W, strain hxk2, active compounds read low
  normalized growth: 1.06
Locus YGR135W, strain pre9, active compounds read low
  normalized growth: 0.981
Locus YGR252W, strain gcn5, active compounds read low
  normalized growth: 0.967
Locus YHR013C, strain ard1, active compounds read low
  normalized growth: 1.1
Locus YHR027C, strain rpn1, active compounds read low
  normalized growth: 1.07
Locus YHR030C, strain SLT2, active compounds read low
  normalized growth: 1.03 and 0.969
Locus YHR079C, strain IRE1 (second series), active compounds read low
  normalized growth: 1.02
Locus YHR079C, strain IRE1, active compounds read low
  normalized growth: 0.944
Locus YHR094C, strain hxt1, active compounds read low
  normalized growth: 1.03
Locus YHR129C, strain ARP1, active compounds read low
  normalized growth: 1.04
Locus YHR142W, strain chs7, active compounds read low
  normalized growth: 1.08
Locus YHR200W, strain rpn10, active compounds read low
  normalized growth: 1.02
Locus YIL066C, strain RNR3, active compounds read low
  normalized growth: 1.02
Locus YIL073C, strain SPO22, active compounds read low
  normalized growth: 0.988
Locus YIL125W, strain kgd1, active compounds read low
  normalized growth: 1
Locus YIR030C, strain dcg1, active compounds read low
  normalized growth: 1.03
Locus YJL092W, strain hpr5, active compounds read low
  normalized growth: 1.06
Locus YJL095W, strain BCK1 (second series), active compounds read low
  normalized growth: 1.06
Locus YJL095W, strain BCK1, active compounds read low
  normalized growth: 1.02 and 0.976
Locus YJL115W, strain asf1, active compounds read low
  normalized growth: 1.06
Locus YJL129C, strain trk1, active compounds read low
  normalized growth: 0.976
Locus YJL134W, strain LCB3, active compounds read low
  normalized growth: 1.04
Locus YJL154C, strain vps35, active compounds read low
  normalized growth: 1.06
Locus YJL164C, strain tpk1, active compounds read low
  normalized growth: 1.03
Locus YJL166W, strain qcr8, active compounds read low
  normalized growth: 1.06
Locus YJL168C, strain set2, active compounds read low
  normalized growth: 1.04
Locus YJL187C, strain SWE1 (second series), active compounds read low
  normalized growth: 1.03
Locus YJL187C, strain SWE1, active compounds read low
  normalized growth: 1.06
